# Experimental data published in the supplement of paper PMC4206467.
# System: Perkinsus marinus PRA240
# Experiment: ATP content (proliferation) relative to DMSO control; higher = more parasite growth (less inhibition)
# Settings: 20 µM; 4 days
# Procedure: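 Perkinsus marinus PRA240 trophozoites (2-5x10^6 cells/ml, 100 µl, 96-well) were exposed once to MMV Malaria Box compounds at 20 µM (0.1% DMSO) in triplicate. ATP content (ATPlite bioluminescence) was read at day 4 post-exposure and normalised to DMSO + cells control wells (100% activity). Compounds were identified by joining plate and well to the Malaria Box list.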
row,SMILES,ATP content
1,CC(O)(c1ccc(Cl)cc1)C(CN1CCCCC1)c1ccccc1 (stereo not given),79.2%
2,COc1cccc(C(=O)Nc2ccc(-c3nc4ccccc4[nH]3)cc2)c1,108%
3,Cc1ccccc1OCCSc1nc2ccc(NC(=O)c3ccccc3)cc2s1,50.6%
4,Cc1ccc(OCCCCCCNCCO)c(C)c1,164%
5,O=C(CSc1ccc2nnc(-c3cccc(F)c3)n2n1)Nc1ccc2c(c1)OCO2,102%
6,COc1cc(SC)ccc1C(=O)N1CCCC(C)C1 (stereo not given),134%
7,O=c1nc(C=Cc2ccc(Cl)cc2)oc2ccccc12,22.2%
8,COc1ccc(-c2nc(N3CCN(C(=O)C4CCCCC4)CC3)c3c4c(sc3n2)CCCC4)cc1,69.7%
9,CCOC(=O)c1cnc2c(CC)cccc2c1O,80.1%
10,CCCOCc1cc(CN2CCN(c3cccc(Cl)c3)CC2)c(O)c2ncccc12,22.8%
11,CCN(CC)CCCNc1ccnc2cc3ccccc3cc12,139%
12,Cn1c(=O)n(C)c2cc(CNCCNc3ccnc4cc(Cl)ccc34)ccc21,132%
13,CCOc1cc2c(cc1OCC)C(c1cc(Cl)c(O)c(OCC)c1)NCC2 (stereo not given),97.3%
14,O=C(Nc1ccc(F)c(Cl)c1)Nc1ccc(Cl)c(Cl)c1,46.8%
15,Cc1cc(NC(=O)c2cccc(C(F)(F)F)c2)n(-c2nc(-c3ccc4c(c3)OCO4)cs2)n1,144%
16,O=C1CC(O)(C(F)(F)C(F)(F)F)Oc2ccccc21 (stereo not given),34.8%
17,CN(C)c1ccc(N=Cc2ccc(N3CCOCC3)cc2)cc1,108%
18,Cc1ccc(Cn2c(N3CCC(C(=O)NCc4cccs4)CC3)nc3ccccc32)cc1,106%
19,Cc1ccc(CSCc2ccc(C(=O)NC3CC3)o2)cc1,54.8%
20,N=c1n(CCN2CCCCC2)c2ccccc2n1CC(O)c1cccc(Br)c1 (stereo not given),116%

row,SMILES,ATP content
1,c1ccc2c(NCCc3c[nH]c4ccccc34)c3ccccc3nc2c1,179%
2,COc1ccc(-c2nonc2NC(=O)c2cccc(Cl)c2)cc1OC,135%
3,c1ccc(CNc2nc(Nc3ccccc3)nc3ccccc23)cc1,75.4%
4,CCCC(c1nnnn1C1CCCCC1)N1CCN(C(=O)c2ccco2)CC1 (stereo not given),115%
5,COc1ccc(C(=O)NC(c2ccc(Cl)cc2Cl)c2cc(Cl)c3cccnc3c2O)cc1 (stereo not given),96.4%
6,CC1CC2=C(CC1CNCCCN(C)C)C(C)(C)CCC2 (stereo not given),119%
7,CCOc1ccccc1CN1CCc2nc3cc(C(C)(C)C)nn3c(O)c2C1,51.7%
8,COc1cccc(NC(=O)Cn2c(C)c(C#N)c3ccccc32)c1,110%
9,O=C(NC1CCN(Cc2ccccc2)CC1)c1cc(-c2cccnc2)nc2ccc(Cl)cc12,137%
10,COc1cccc(Cn2c(Oc3ccccc3)nc3c2c(=O)n(C)c(=O)n3C)c1,106%
11,O=C(NC(c1ccccc1)c1ccc2cccnc2c1O)c1ccccc1 (stereo not given),26.3%
12,CCCCc1c(CCC)c(=N)c2ccccc2n1C,95.4%
13,O=C(Nc1ccc(CN2CCOCC2)cc1)c1ccc(-c2cc(Cl)ccc2Cl)o1,122%
14,Cc1ccc(S(=O)(=O)c2c(COC(=O)c3cccc(C)c3)c(-c3ccccc3)nn2C)cc1,162%
15,Cc1[nH]c(-c2ccc(F)cc2)cc1C(=O)NC1CCN(Cc2ccccc2)CC1,108%
16,CCOC(=O)c1cnc2ccc(OC)cc2c1Nc1ccc(N2CCN(C)CC2)cc1,106%
17,CCN(CC)CCCNc1nc(-c2ccc(Cl)cc2)nc2ccccc12,99.6%
18,CN1CCN(c2nc(Nc3ccc(O)cc3)nc3ccccc23)CC1,114%
19,Oc1ccc(-c2nc(-c3ccc4oc5ccc(-c6[nH]c(-c7ccc(O)cc7)nc6-c6ccccc6)cc5c4c3)c(-c3ccccc3)[nH]2)cc1,124%
20,CC(=O)Nc1nnc(SCc2c(C)cc(C(C)(C)C)cc2C)s1,84.2%
